Source: ChEMBL document CHEMBL4513216, “Probing the Open Global Health Chemical Diversity Library for Multistage-Active Starting Points for Next-Generation Antimalarials” (ACS Infect Dis, 2020)
In all, about 68,000 compounds went through this assay and about 2,700 (4%) showed an effect of 50% or more. For the sample, strong results were picked, then their nearest neighbours and some compounds at random.

System: Plasmodium berghei
Experiment: Screen against P. berghei liver stage (PbLuc), transformed with Luciferase, at 2uM
Format: functional, HepG2
Settings: tested at 2 uM

SMILES	INHIBITION [%]
Cc1ccn2ncc(C(=O)N3CCCC(n4cccn4)C3)c2n1 (stereo not given)	5.52
Cc1cc(C(=O)N2CCC3(CC(=O)NC3=O)C2)c(-c2ccccc2)o1 (stereo not given)	15.87
CC(C)Oc1cc(N2CC[C@H](CO)[C@@H](O)C2)nc(N)n1	-1.63
Cc1cnn(C2CCCN(C(=O)c3ccc(N4CCCC4)nn3)C2)c1 (stereo not given)	-104.9
O=C(CCOc1ccc(F)cc1)N1CCCC1Cn1cccn1 (stereo not given)	70.27
COc1ccccc1OCC(=O)N1C[C@@H]2CN(C)CCO[C@@H]2C1	32.04
CCN(CC)S(=O)(=O)N1CCCC1c1cccc(Nc2ncc(C)s2)n1 (stereo not given)	56.16
COc1ccc(C(C)NCc2nnc(C)s2)cc1F (stereo not given)	52.98
NC(=O)COc1ccc(CNCc2cc(F)cc(F)c2)cc1	19.7
CCn1cnnc1CCNC(=O)c1ccc(F)c(Br)c1	2.9
COc1ccccc1CCNC(=O)N1CCCC(c2nncn2C)C1 (stereo not given)	18.59
Cc1noc2nc(C3CCN(Cc4ccccn4)CC3)cc(C(F)F)c12	-32.4
Cc1ncsc1CCC(=O)NC1CCN(Cc2cccs2)CC1	26.93
NCCN1CCC(c2nnc(Cn3ccnc3)n2C2CC2)CC1	52.08
Cc1cc(NC(=O)CN2CCn3c(nnc3C3CC3)C2)on1	17.12
COCCN(CCOC)c1ncccc1I	38.1
COc1cc(-c2n[nH]c(CC#N)n2)cc(OC)c1OC	16.72
Cc1noc(C)c1CN1C[C@@H](C(=O)O)[C@H](c2ccccc2)C1	-0.59

SMILES	INHIBITION [%]
Cc1ccc(S(=O)(=O)N2CC[C@@H]3C[C@H](NC(=O)c4ccncc4)[C@@H]32)cc1	20.51
COC(=O)N1CCCC(C(=O)NCc2cc3cccc(OC)c3o2)C1 (stereo not given)	33.01
Cc1ncsc1CCN(C)C(=O)CN1CCCCC1=O	17.2
COc1ccc2cnn(CC(=O)NC3CCCC3)c(=O)c2c1OC	45.14
O=C(O)c1csc(S(=O)(=O)Nc2cccc(OC(F)F)c2)c1	-56.15
COCCN(Cc1nccs1)C(=O)c1cc(-c2ccc(C)o2)n[nH]1	52.98
O=C(c1ccno1)N1CCO[C@]2(CCC[C@@H]2COCc2ccncc2)C1	64.99
Cc1noc2nc(C3CCCN(Cc4cccnc4)C3)cc(C(F)F)c12 (stereo not given)	39.06
CN(Cc1ccco1)C[C@H]1OC[C@@H]2CCN(Cc3cccs3)C[C@@H]21	-2.83
CC(N)C(=O)N1CCC(Oc2cccc(C(F)(F)F)c2)CC1 (stereo not given)	48.21
O=C(Cc1ccccn1)N1CCn2cc(Cn3cncn3)nc2C1	-33.15
CCS(=O)(=O)c1ccc(N2CCC(NC(C)=O)CC2)cc1	-0.54
Cc1ccc(C)c(OC(C)C(=O)NCCNc2cccnc2)c1 (stereo not given)	33.36
N[C@@H]1CC[C@H](C(=O)NCCc2nc(-c3ccccc3)cs2)C1	60.18
Cc1ccc2c(c1)SCC(=O)N2CC(=O)N1CCCC1c1cc(C)no1 (stereo not given)	28.73
CNC(=O)c1nc(COc2c(C)occc2=O)no1	20.19
Cc1nc2ccc(-n3ncnc3[C@@H]3CCCN3S(C)(=O)=O)cc2s1	-35.1
